# Myeloid diff 2: compounds promoting myeloid differentiation; ER-HoxA9 myeloid progenitors, lysozyme-GFP differentiation, flow cytometry; calls only at 10 µM; 360,000 compounds, 1% hits; AID 624256;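 active means normalized GFP-positive differentiation at or above the plate's own cutoff, the solvent-only control mean plus 3 SD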;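 further: cells exposed to compound for four days before flow analysis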
# Rpn11 inh: blocks the human proteasome subunit Rpn11; human 26S proteasome, Ub4-pepOG fluorescence polarization; 20S core pre-blocked with epoxomicin; O00487; inhibition, % at 20 µM; 360,000 compounds, 0.59% hits;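 active means inhibition at 20 µM, scaled to each plate's controls, above about 33%, limit read from the data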
# Target sequence (O00487 whole entry, looked up): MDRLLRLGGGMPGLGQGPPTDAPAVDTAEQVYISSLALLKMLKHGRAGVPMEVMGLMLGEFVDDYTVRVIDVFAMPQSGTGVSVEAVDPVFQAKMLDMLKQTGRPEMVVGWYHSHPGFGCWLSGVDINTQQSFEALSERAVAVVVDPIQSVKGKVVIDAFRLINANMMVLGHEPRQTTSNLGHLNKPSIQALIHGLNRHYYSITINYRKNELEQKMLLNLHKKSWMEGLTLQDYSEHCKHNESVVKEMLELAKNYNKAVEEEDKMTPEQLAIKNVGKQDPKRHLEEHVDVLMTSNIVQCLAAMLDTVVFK
# HNF4A DNA FP: change in binding of human HNF4 alpha to DNA; 360,000 compounds, 0.3% hits; HNF4a-FITC DNA binding, fluorescence polarization, 1 h; activity change, % at 10 µM; in the data active means activity change above about 30%, passing the limit was not always enough
# TPT1 inh: blocks Candida albicans tRNA 2'-phosphotransferase | inhibition, % at 5 µM | 300,000 compounds, 0.81% hits | AID 1962 | recombinant caTPT1, FP RNA substrate dephosphorylation;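 active means inhibition above the mean of all tested compounds plus 3 SD, set per screening campaign, cut at about 24% in these data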
# caTPT1 confirm: confirmation of Candida albicans TPT1 inhibitors; recombinant caTPT1, fluorescence polarization, RNase T1 coupled; shares compounds with TPT1 inh; inhibition, % at 5 µM; AID 2149; 2,400 compounds, 74% hits;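 active means inhibition above the primary screen limit, the mean inhibition of all tested compounds plus 3 SD, cut at about 25% in these data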
# RNase T1 inh: counter-screen for TPT1 inhibitors: inhibitors of Aspergillus oryzae RNase T1; shares compounds with TPT1 inh; RNase T1 cleavage, fluorescence polarization, 1536-well; inhibition, % at 5 µM; 2,400 compounds, 83% hits; AID 2153;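 active means inhibition above the solvent-only control well mean plus 3 SD, limit set per screening run, cut at about 23% in these data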;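 further: inhibitors block cleavage so intact labeled substrate keeps polarization high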
# Target sequence (P00651 whole entry, looked up): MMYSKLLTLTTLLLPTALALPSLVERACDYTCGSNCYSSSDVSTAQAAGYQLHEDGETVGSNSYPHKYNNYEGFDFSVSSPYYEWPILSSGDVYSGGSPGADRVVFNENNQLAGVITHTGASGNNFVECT
# Numbers stand for hits; . = inactive; ? = inconclusive; / = no result given; + = active, no number. Compounds with a hit are over-represented: about 2.1% of the library has one in this group of screens.
SMILES,Myeloid diff 2,Rpn11 inh,HNF4A DNA FP,TPT1 inh,caTPT1 confirm,RNase T1 inh
O=[N+]([O-])C(/C=C(\Cl)[N+](=O)[O-])=C(N1CCCCC1)N1CCCCC1,.,.,.,35,42,58
CCOC(=O)C1=C(C)N=c2s/c(=C\c3cccn3C)c(=O)n2C1c1cccc(OC)c1OC (configuration not stated),+,/,84,82,139,137
O=C(NCc1n[nH]c(=S)n1-c1ccc(Br)cc1)c1ccc(S(=O)(=O)N2CCOCC2)cc1,.,.,.,.,/,/
Cc1[nH]c2ccccc2c1/C=C/C(=O)c1ccccc1,+,/,.,32,63,75
COc1cc2c(cc1NC(=O)CSc1nnc(Cc3cccs3)n1Cc1ccco1)oc1ccccc12,.,.,.,.,/,/
CCSC1=NSC2=NC(=O)/C(=C\c3coc4ccccc4c3=O)C(=N)N12,.,.,.,55,.,.
CC(OC(=O)c1ccc2ncsc2c1)C(=O)N(C)C1CCCCC1 (configuration not stated),.,.,.,/,/,/
Cc1cc(C2C(C#N)=C(N)Oc3n[nH]c(C)c32)c(C)s1 (configuration not stated),/,.,.,.,/,/
COc1cccc(OC)c1C(=O)Nc1ccc(S(=O)(=O)N2CCCCC2)cc1,.,.,.,.,/,/
CNC(=O)c1c(NC(=O)c2ccc(S(=O)(=O)N(C)c3ccccc3)cc2)sc2c1CCN(C(C)C)C2,/,/,/,125,161,149
CCc1ccccc1CC1CN(Cc2ccccc2)Cc2ccccc2N1c1ccc(OC)cc1 (configuration not stated),.,/,.,/,/,/
O=S(=O)(N/N=C\c1ccccc1O)c1ccc(Cl)cc1,.,.,.,/,/,/
O=S(=O)(c1ccc(NC(=S)N/N=C/c2c3ccccc3cc3ccccc23)cc1)N1CCOCC1,.,.,.,73,99,104
CCN1CCc2c(sc(NC(=O)c3ccc(S(=O)(=O)N(C)c4ccccc4)cc3)c2C(=O)NC)C1,+,.,.,133,150,145
O=C1CN(C(=O)CNCc2cccc(Cl)c2)c2ccccc2N1,.,.,.,.,/,/
CCn1c(/C=C/c2c(C)[nH]c3ccccc23)nc2ccccc2c1=O,+,/,.,38,59,71
OCCN1CCN(CC(O)COc2ccc(Cl)cc2)CC1 (configuration not stated),.,.,.,.,/,/
Cc1cc(C2C(C#N)=C(N)SC(N)=C2C#N)c(C)s1,.,/,.,101,46,59
CCOc1ccc(NC(=O)c2ccc3nccnc3c2)cc1,.,.,.,.,/,/
Cc1sccc1C1C(C#N)=C(N)SC(N)=C1C#N,/,/,/,100,70,84
COC(=O)C1=C(N)OC2=C(C(=O)CC(C)(C)C2)C1c1cc2c(cc1Cl)OCO2 (configuration not stated),.,.,.,.,/,/
Cc1nc(-c2coc3cc(C)c(N=O)c(O)c3/c2=N\N)cs1,.,.,.,80,.,.
COc1ccc(-c2oc3c(c2C#CC(C)(C)O)C(OCCO)CC3)cc1 (configuration not stated),.,/,.,/,/,/
S=C(NCCN1CCOCC1)N/N=C/c1c2ccccc2cc2ccccc12,.,/,.,38,46,58
CC(C)N1CCc2c(sc(NC(=O)c3ccc(S(=O)(=O)N4CCc5ccccc54)cc3)c2C(N)=O)C1,+,/,53,82,84,93
SMILES,Myeloid diff 2,Rpn11 inh,HNF4A DNA FP,TPT1 inh,caTPT1 confirm,RNase T1 inh
CCN(CC)c1ccc2c(C)c(Cl)c(=O)oc2c1,.,.,.,.,/,/
CCN1/C(=C\C=C(C(C)=O)C(C)=O)Sc2ccccc21,.,/,.,196,167,157
CC(NC(=O)c1ccco1)C(c1cccs1)N1CCOCC1 (configuration not stated),.,.,.,.,/,/
COCCNC(=S)N1CCC2CC1c1cc(-c3ccc4c(c3)OCO4)ccc12 (configuration not stated),.,.,.,/,/,/
NC1(C#Cc2ccc3oc(=O)c(-n4cc(C5(O)CCCCC5)nn4)cc3c2)CCCCC1,.,.,.,/,/,/
O=C(O)c1ccccc1-c1ccc(/C=c2\sc3nc4cc(Br)cnc4n3c2=O)o1,.,/,.,84,131,122
CNC(=S)N/N=C/c1c2ccccc2c(Cl)c2ccccc12,.,.,.,25,.,24
O=C(Cn1nnc(-c2ccc(Cl)cc2)n1)NCC1CCCCC1,.,.,.,.,/,/
COc1ccc(N=Cc2sc(O)c3ccccc23)cc1,.,/,.,147,120,116
CN(C)c1ccc(C(=O)c2ccccc2)cc1,.,.,.,48,.,.
COc1ccc(N2C(=O)c3ccccc3NC(=O)C2C(=O)NCCc2ccccc2F)cc1 (configuration not stated),.,/,.,/,/,/
Cc1onc(-c2ccccc2)c1C(=O)NC(=S)NNC(=O)c1ccc(O)cc1O,/,.,.,.,/,/
COc1ccc(C2=NN(c3ccc(C=O)cc3)C(c3ccccc3)C2)cc1 (configuration not stated),/,/,/,.,/,/
Cc1cc(C)n2nc(-c3ccsc3-n3c(C)ccc3C)cc2n1,+,/,.,45,53,64
Cc1cc2nc3s/c(=C/c4ccc(-c5ccccc5C(=O)O)o4)c(=O)n3c2cc1C,+,/,.,112,125,123
COc1ccc(C2CC(c3cccs3)=NN2c2ccc(C=O)cc2)cc1 (configuration not stated),/,/,/,65,67,72
N=C1/C(=C\c2ccc(-c3cc(Cl)cc(Cl)c3)o2)C(=O)N=C2SC=C(c3ccccc3)N12,.,.,.,.,/,/
CCOC(=O)/C(C#N)=C(C)/C=C1\Sc2ccccc2N1CC,.,/,.,49,39,50
COCCNC(=S)N/N=C/c1c2ccccc2cc2ccccc12,.,.,.,40,51,61
COc1ccc(N=Cc2c(O)c3ccccc3n2C(C)=O)cc1,.,/,97,122,131,128
CCc1ccc(OC(C)c2nnc(SCC(=O)Nc3ncccc3C)n2C)cc1 (configuration not stated),.,.,.,.,/,/
COC(=O)Cc1[nH]nc2c1C1(C(=O)N(Cc3ccccc3)c3ccccc31)C(C#N)=C(N)O2 (configuration not stated),?,.,.,.,/,/
COc1ccc(C2CC(c3ccccc3)=NN2c2ccc(/C=N/NC(=O)c3ccncc3)cc2)cc1 (configuration not stated),.,.,.,66,52,68
O=C(O)CN1C(=O)/C(=C/C=C/c2ccccc2)SC1=S,.,.,.,.,/,/
COCCN1C(=O)/C(=C/c2ccc(N3CCCC3)cc2C)SC1=S,+,/,.,115,99,100
COc1ccc(C2C(C#N)=C(N)N(c3cccnc3)C3=C2C(=O)CCC3)cc1Cn1cc([N+](=O)[O-])cn1 (configuration not stated),.,.,.,37,43,55
COc1ccc2c(n1)Sc1nc3ccccc3nc1N2,+,/,.,41,56,64

# Compound activity: PubChem, several laboratories
